Measured potencies and affinities stand elsewhere. Calls of active or inactive are those of the source.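 How the source made its calls: active means fitted half-maximal dose no more than twice the top valid tested dose, for compounds that lower signal; inconclusive means fit invalid, or curve flat with activity between -70 and -30; inactive means potency past limit, curve flat within ±30, or signal increasing.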
Biological target: NAD-dependent protein deacylase sirtuin-5, mitochondrial (Homo sapiens) (UniProt Q9NXA8)
Sequence (Q9NXA8 whole entry, looked up): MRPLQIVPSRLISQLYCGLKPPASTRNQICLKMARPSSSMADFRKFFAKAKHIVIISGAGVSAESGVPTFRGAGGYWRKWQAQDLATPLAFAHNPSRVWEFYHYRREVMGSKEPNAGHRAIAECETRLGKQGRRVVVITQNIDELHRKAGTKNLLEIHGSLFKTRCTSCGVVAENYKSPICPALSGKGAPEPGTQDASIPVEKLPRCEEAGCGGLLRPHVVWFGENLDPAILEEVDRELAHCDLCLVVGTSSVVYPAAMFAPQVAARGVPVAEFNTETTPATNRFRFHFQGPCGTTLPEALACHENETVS
Assay: blockers of sirtuin-5 peptide desuccinylation – biochemical, fluorescence imaging, cherry-pick, set 6, dose response (AID 720597);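 further: lower AMC signal can also come from blocking the trypsin step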
Conditions: Purified SirT5, succinyl-peptide-AMC/trypsin fluorescence; series mostly up to 15 µM

outcome, inactive:
COCC#Cc1ccc2c(c1)O[C@@H](CN(C)CC1CCCC1)[C@H](C)CN([C@@H](C)CO)S2(=O)=O
O=S(=O)(c1ccc(F)cc1)N1CCCCN2[C@H](CO)[C@H](c3ccc(C#CC4CCCC4)cc3)[C@@H]2C1
O=C(NC1CCCC1)N[C@@H]1CC[C@H](CC(=O)N2CCOCC2)O[C@H]1CO
C[C@@H]1CCCCO[C@@H](CN(C)C(=O)C2CCCCC2)[C@H](C)CN([C@@H](C)CO)C(=O)c2cc(NC(=O)Nc3ccc(F)cc3)ccc2O1
COc1ccc(NC(=O)N(C)C[C@@H]2Oc3ccc(NS(=O)(=O)c4ccc(F)cc4)cc3C(=O)N([C@@H](C)CO)C[C@H]2C)cc1
COCC(=O)N1C[C@@H](C)[C@@H](OC)CN(C)C(=O)c2cc(NC(=O)c3cc(C)on3)ccc2OC[C@H]1C
CC(C)CC#Cc1ccc2c(c1)O[C@@H](CN(C)C(=O)c1cccc(F)c1)[C@H](C)CN([C@@H](C)CO)S2(=O)=O
COc1ccc(NC(=O)N(C)C[C@H]2Oc3ccc(NS(=O)(=O)c4ccc(F)cc4)cc3C(=O)N([C@@H](C)CO)C[C@@H]2C)cc1
CC(=O)NC[C@@H]1[C@@H](c2ccc(-c3ccccc3F)cc2)[C@@H](CO)N1CCC(F)(F)F
C[C@H](CO)N1C[C@H](C)[C@H](CN(C)Cc2cccc(C(F)(F)F)c2)Oc2ncc(C#Cc3ccccc3)cc2C1=O
CNC[C@@H]1Oc2ccc(NC(=O)Nc3ccc(F)cc3)cc2CC(=O)N([C@H](C)CO)C[C@@H]1C
O=C(CCN1CCCCC1)N[C@@H]1CC[C@@H](CC(=O)N2CCC(Cc3ccccc3)CC2)O[C@@H]1CO
Cc1cccc(-c2ccc([C@H]3[C@H]4CN(S(=O)(=O)c5cccc(F)c5)CC(=O)N4[C@H]3CO)cc2)c1
O=C(CCN1CCCCC1)N[C@@H]1CC[C@H](CC(=O)N2CCC(Cc3ccccc3)CC2)O[C@H]1CO
COc1ccc(C#Cc2ccc([C@H]3[C@H](CO)N4C(=O)CN(C(=O)c5cccnc5)C[C@@H]34)cc2)cc1
O=C(c1cnccn1)N1CC(=O)N2[C@H](CO)[C@@H](c3ccc(C4=CCCCC4)cc3)[C@@H]2C1
CC1c2nc3ccccc3n2C(CC(=O)NCc2ccc(Cl)cc2)C(=O)N1Cc1ccccc1 (stereo not given)
C[C@@H]1CN([C@H](C)CO)S(=O)(=O)c2ccc(C3=CCCCC3)cc2O[C@H]1CN(C)C(=O)Nc1ccc2c(c1)OCO2
C[C@H](CO)N1C[C@H](C)[C@@H](CN(C)S(=O)(=O)c2cccc(F)c2)Oc2ncc(C#CC3CCCCC3)cc2C1=O
COc1ccc(S(=O)(=O)N(C)C[C@H]2OCCCC[C@@H](C)Oc3ccc(NS(=O)(=O)c4ccc(C)cc4)cc3C(=O)N([C@@H](C)CO)C[C@@H]2C)cc1
C[C@H]1CN([C@@H](C)CO)C(=O)c2cc(NC(=O)CCCCCC(=O)Nc3ccccc3N)ccc2O[C@H]1CN(C)Cc1ccc(Cl)c(Cl)c1
C[C@@H]1CN([C@@H](C)CO)S(=O)(=O)c2ccc(C3=CCCCC3)cc2O[C@H]1CN(C)S(=O)(=O)c1ccc(F)cc1
CS(=O)(=O)N1[C@@H](CO)[C@@H](c2ccccc2)C12CN(C(=O)c1ccccc1F)C2
C[C@@H]1CN([C@@H](C)CO)C(=O)Cc2cc(NS(=O)(=O)c3ccc(Cl)cc3)ccc2O[C@H]1CN(C)Cc1ccc(Cl)c(Cl)c1
CN(C)CC(=O)N1[C@H](CO)[C@@H](c2ccccc2)C12CN(C(=O)C1CCCC1)C2
COc1cccc(NC(=O)N2CC(=O)N3[C@H](C2)[C@@H](c2ccc(C#CCC4CCCC4)cc2)[C@@H]3CO)c1
CC(C)CN(C[C@H]1N[C@H](CO)[C@@H]1c1ccccc1)C(=O)C1CCCCC1
Cc1cccc(-c2ccc([C@@H]3[C@@H](CO)N4CCCCN(S(=O)(=O)c5ccccc5F)C[C@H]34)cc2)c1
O=C(C[C@H]1CC[C@@H](NS(=O)(=O)c2ccccc2)[C@@H](CO)O1)NCc1ccncn1
C[C@@H]1CN([C@H](C)CO)S(=O)(=O)c2ccc(C#Cc3ccccn3)cc2O[C@@H]1CN(C)Cc1cccc(F)c1
COc1ccc(S(=O)(=O)Nc2ccc3c(c2)C(=O)N([C@@H](C)CO)C[C@@H](C)[C@H](CN(C)Cc2ccc(Oc4ccccc4)cc2)O3)cc1
C[C@H]1CN([C@@H](C)CO)S(=O)(=O)c2ccc(C#Cc3cccc(F)c3)cc2O[C@@H]1CN(C)S(=O)(=O)c1ccccc1F
COc1ccccc1-c1ccc2c(c1)O[C@@H](CN(C)S(=O)(=O)c1ccc(F)cc1)[C@@H](C)CN([C@H](C)CO)S2(=O)=O
OC[C@H]1[C@@H](c2ccc(-c3cccc(F)c3)cc2)[C@H]2CN(CCC(F)(F)F)CCCCN21
C[C@H](CO)N1C[C@H](C)[C@@H](CN(C)Cc2ccc(C(F)(F)F)cc2)OCCCC[C@H](C)Oc2ccc(NS(=O)(=O)c3cccs3)cc2C1=O
C[C@@H]1CN([C@H](C)CO)C(=O)c2cc(NC(=O)c3ccncc3)ccc2O[C@@H]1CN(C)C(=O)Nc1ccc2c(c1)OCO2
Cc1ccc(S(=O)(=O)Nc2ccc3c(c2)CC(=O)N([C@@H](C)CO)C[C@@H](C)[C@H](CN(C)Cc2ccc(Oc4ccccc4)cc2)O3)cc1
COc1ccc(S(=O)(=O)Nc2ccc3c(c2)C(=O)N([C@@H](C)CO)C[C@H](C)[C@@H](CN(C)Cc2ccc(Oc4ccccc4)cc2)O3)cc1
CCC(=O)N(C)C[C@@H]1Oc2ncc(-c3ccc(F)cc3)cc2C(=O)N([C@@H](C)CO)C[C@@H]1C
C[C@H](CO)N1C[C@H](C)[C@@H](CN(C)Cc2ccc(Oc3ccccc3)cc2)Oc2c(NC(=O)CCCCCC(=O)Nc3ccccc3N)cccc2C1=O

Source: PubChem BioAssay AID720597 (Broad Institute, 2013)
